This is an account of results in PubChem BioAssay.

A short description of experiment [1]: optical density shifts of acrAB sulA E. coli – strain DRC41, OD650, 48 h, E. coli filamentation inducer project, primary screen (AID 1152).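 Also: E. coli MC1000 strain DRC41 lacking acrAB efflux pump and sulA.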 Conditions: higher = more signal, called active from +8 up or from −8 down.
A short description of experiment [2]: probe aLefty1 binding on compound microarray – biochemical, small-molecule microarray, 635/667 nm fluorescence, primary screen (AID 1153).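 Also: score merges spot fluorescence with signal-to-noise ratio from the scanned slide images.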 As to conditions: higher = more signal.
The nature of experiment [3]: plasmodial surface anion channel blockers, osmotic lysis – cell-based, P. falciparum Indochina, OD700, 1 h, primary screen (AID 1154). Conditions: P. falciparum Indochina infected RBC osmotic lysis, higher = more signal, called active from +8 up or from −8 down.
The nature of experiment [4]: plasmodial surface anion channel blockers, osmotic lysis – cell-based, P. falciparum Indochina, OD700, 2 h, primary screen (AID 1155).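 Also: lysis reports solute entry through the parasite surface anion channel PSAC.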 As to conditions: P. falciparum Indochina infected erythrocytes, higher = more signal, called active from +8 up or from −8 down.
A short description of experiment [5]: changes in parasitized red cell lysis, either direction – P. falciparum Indochina, OD700, 3 h, PSAC antagonist project, primary screen (AID 1156). Conditions: P. falciparum-infected erythrocytes, osmotic lysis, higher = more signal, called active from +8 up or from −8 down.
Experiment [6] is described as follows: plasmodial surface anion channel blockers, osmotic lysis – cell-based, P. falciparum Indochina, OD700, 18 h, primary screen (AID 1157). Conditions: P. falciparum Indochina infected erythrocytes, osmotic lysis OD700, 18 h; higher = more signal, called active from +8 up or from −8 down.
Experiment [7] in a line: S6 kinase pathway phospho-S6 level changes – cell-based, A549, cytoblot, luminescence, serum-stimulated, primary screen (AID 1158).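 Also: serum-stimulated A549 lung adenocarcinoma cells; signal is phosphorylated S6 detected by cytoblot immunostaining with HRP secondary.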 Conditions: 5 h, higher = more signal.
Experiment [8] has as its target NADPH oxidase 2 (Homo sapiens) (UniProt P04839). As to the kind of experiment: compounds shifting NOX2 Amplex Red fluorescence – cell-based, HEK293-NOX2, PMA-stimulated, NOX inhibitor project, primary screen (AID 1159). Also: test concentration not given here. Conditions: 45 min, higher = more signal, called active from +8 up or from −8 down.
Experiment [9] addresses NADPH oxidase 4 (Homo sapiens) (UniProt Q9NPH5). Kind of experiment: compounds shifting NOX4 Amplex Red fluorescence – cell-based, HEK293-NOX4, tetracycline-induced, NOX inhibitor project, primary screen (AID 1160). Conditions: HEK293-NOX4, Amplex Red H2O2 fluorescence, 45 min; higher = more signal, called active from +8 up or from −8 down.
Experiment [10] addresses NADPH oxidase 5 (Homo sapiens) (UniProt Q96PH1). Kind of experiment: compounds shifting NOX5 Amplex Red fluorescence – cell-based, HEK293-NOX5, NOX inhibitor project, primary screen (AID 1161). As to conditions: HEK293-NOX5, ionomycin, 45 min, higher = more signal.

Molecules are shown by their SMILES. Active and inactive are the calls of the source.

Chain of NADPH oxidase 4 (Homo sapiens) (Q9NPH5 whole entry, looked up): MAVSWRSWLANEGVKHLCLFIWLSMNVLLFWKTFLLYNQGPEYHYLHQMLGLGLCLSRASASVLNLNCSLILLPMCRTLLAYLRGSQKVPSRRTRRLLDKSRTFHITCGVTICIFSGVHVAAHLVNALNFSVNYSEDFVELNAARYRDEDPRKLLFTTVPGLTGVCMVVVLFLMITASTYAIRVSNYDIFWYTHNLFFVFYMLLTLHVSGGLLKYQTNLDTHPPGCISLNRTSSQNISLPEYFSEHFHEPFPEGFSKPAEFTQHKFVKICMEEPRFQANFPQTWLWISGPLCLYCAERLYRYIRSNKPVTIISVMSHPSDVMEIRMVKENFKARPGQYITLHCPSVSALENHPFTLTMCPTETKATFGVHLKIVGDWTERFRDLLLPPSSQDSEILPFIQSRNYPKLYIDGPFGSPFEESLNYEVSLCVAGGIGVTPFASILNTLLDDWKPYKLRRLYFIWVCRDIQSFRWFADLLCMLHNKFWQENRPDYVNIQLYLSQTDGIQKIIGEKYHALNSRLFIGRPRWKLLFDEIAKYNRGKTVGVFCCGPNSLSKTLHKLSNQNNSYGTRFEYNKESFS
Chain of NADPH oxidase 5 (Homo sapiens) (Q96PH1 whole entry, looked up): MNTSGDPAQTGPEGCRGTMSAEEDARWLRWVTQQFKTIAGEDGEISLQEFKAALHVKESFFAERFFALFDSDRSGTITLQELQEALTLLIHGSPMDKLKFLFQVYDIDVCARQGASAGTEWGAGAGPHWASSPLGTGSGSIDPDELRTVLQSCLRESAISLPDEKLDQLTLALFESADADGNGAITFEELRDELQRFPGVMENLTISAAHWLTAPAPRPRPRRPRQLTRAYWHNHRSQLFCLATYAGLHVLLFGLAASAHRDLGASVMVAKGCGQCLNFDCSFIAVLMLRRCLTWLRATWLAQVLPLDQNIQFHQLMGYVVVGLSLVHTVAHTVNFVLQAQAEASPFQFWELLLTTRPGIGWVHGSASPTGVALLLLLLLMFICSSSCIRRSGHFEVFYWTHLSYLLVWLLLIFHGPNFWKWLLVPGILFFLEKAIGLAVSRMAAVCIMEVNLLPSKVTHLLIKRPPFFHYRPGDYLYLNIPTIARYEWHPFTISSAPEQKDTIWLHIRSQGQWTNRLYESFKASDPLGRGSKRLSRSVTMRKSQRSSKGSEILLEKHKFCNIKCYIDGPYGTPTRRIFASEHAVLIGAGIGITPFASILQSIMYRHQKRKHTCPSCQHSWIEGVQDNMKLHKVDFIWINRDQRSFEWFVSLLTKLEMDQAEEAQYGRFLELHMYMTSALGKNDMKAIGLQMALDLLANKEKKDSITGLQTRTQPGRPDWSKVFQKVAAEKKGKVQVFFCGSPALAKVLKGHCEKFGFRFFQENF
Chain of NADPH oxidase 2 (Homo sapiens) (P04839 whole entry, looked up): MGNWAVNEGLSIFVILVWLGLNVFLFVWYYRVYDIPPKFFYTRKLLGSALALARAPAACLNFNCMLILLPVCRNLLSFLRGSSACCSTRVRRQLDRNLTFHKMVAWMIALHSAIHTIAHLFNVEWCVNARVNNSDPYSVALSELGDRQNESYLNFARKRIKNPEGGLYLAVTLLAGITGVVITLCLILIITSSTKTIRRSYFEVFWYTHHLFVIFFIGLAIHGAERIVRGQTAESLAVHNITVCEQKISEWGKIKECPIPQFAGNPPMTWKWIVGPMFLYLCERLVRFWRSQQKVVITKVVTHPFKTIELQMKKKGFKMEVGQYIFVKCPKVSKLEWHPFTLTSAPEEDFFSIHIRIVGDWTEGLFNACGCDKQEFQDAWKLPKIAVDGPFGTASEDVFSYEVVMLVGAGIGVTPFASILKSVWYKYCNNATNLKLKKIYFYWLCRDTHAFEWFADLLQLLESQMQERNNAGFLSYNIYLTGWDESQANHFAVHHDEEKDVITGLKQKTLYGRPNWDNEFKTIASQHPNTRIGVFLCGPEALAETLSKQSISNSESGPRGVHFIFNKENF

With `COC(=O)c1c(CC[C@@H](CO)NC(=O)N[C@@H](C)Cn2cc(C3(O)CCCCC3)nn2)oc(C(C)=O)c1C(=O)OC`, the z-score in [1] was -0.244 (inactive); in experiment [3], 5.47 (inactive); in experiment [4], -0.319 (inactive); in experiment [5] it was 1.01 (inactive); in [6] it was -1.01 (inactive); in [7] it was 0.813. Besides, the values for the z-score in [8], in [9] and in experiment [10] were -6.12 (inactive), -2.61 (inactive) and -2.88, respectively. The same compound gave a composite z-score in experiment [2] of -0.0984.

Turning to `Cc1ccc(S[C@]2(C(=O)NCC(F)(F)F)CC(=O)N(C(C)C)[C@@H]2c2ccc(CO)cc2I)cc1`, the z-score in [1] was 0.302 (inactive); in experiment [3], 4.6 (inactive); in experiment [4], 0.383 (inactive); in [5] it was 0.24 (inactive); in experiment [6], 0.548 (inactive); in experiment [7], 0.303. For the same compound, the figures for the z-score in experiment [8], in experiment [9] and in experiment [10] were 1.81 (inactive), -2.38 (inactive) and 1.5, respectively. In [2], the composite z-score turned out to be 0.108.

Consider `C=CCOC(=O)[C@H]1[C@@H]2C(=O)O[C@@H](c3ccccc3)[C@@H](c3ccccc3)N2[C@@H](c2ccc(OCCOC(=O)[C@H]3C[C@H]4C(=O)N5CCC[C@H]5C(=O)N4[C@H]3c3ccc(O)cc3)cc2)[C@]12C(=O)Nc1ccccc12`, for which the z-score is -0.827 (inactive) in experiment [1]; 1.72 (inactive) in experiment [3]; 1.25 (inactive) in [4]; 1.58 (inactive) in experiment [5]; 0.889 (inactive) in [6]; -0.352 in experiment [7]. The z-score in [8] is 2.25 (inactive); in experiment [9] it was 1.39 (inactive); in experiment [10] it was 1.87. In experiment [2], the composite z-score is 0.227.

For `C=CCOC(=O)[C@@H]1[C@H]2C(=O)O[C@H](c3ccccc3)[C@H](c3ccccc3)N2[C@H](c2ccc(OCCOC(=O)[C@@H]3C[C@@H]4C(=O)N5CCC[C@H]5C(=O)N4[C@@H]3c3ccc(O)cc3)cc2)[C@@]12C(=O)Nc1ccc(I)cc12`, the z-score is 2.52 (inactive) in experiment [1]; 2.19 (inactive) in [3]; 0.727 (inactive) in experiment [4]; 2.43 (inactive) in [5]; -1.31 (inactive) in [6]; 3.17 in [7]. For the same compound, the z-score was 1.32 (inactive) in [8], 0.808 (inactive) in [9] and 1.69 in experiment [10]. In [2], this compound registered a composite z-score of 0.365.

`CCOC(=O)C[C@H]1[C@H](OC(=O)c2ccc(C(=O)c3ccccc3)cc2)[C@@H](NC(=O)c2ccc(-c3ccccc3)cc2)c2cc(OCCCO)ccc2N1C(=O)c1ccccc1`: the z-score is -0.948 (inactive) in experiment [1]; 0.358 (inactive) in experiment [3]; 0.135 (inactive) in [4]; -0.559 (inactive) in experiment [5]; -0.16 (inactive) in experiment [6]; 0.0156 in experiment [7]. The z-score in [8] is 0.788 (inactive); in experiment [9], 0.379 (inactive); in [10] it was 0.551. In addition, the composite z-score in experiment [2] is -0.199.

Regarding `COCCCN1C(=O)[C@@]2(c3ccc([N+](=O)[O-])cc3)CC(=O)N(C3CCCCC3)[C@@H]2c2ccc(CO)cc21`, the z-score was -0.0972 (inactive) in experiment [1]; -0.141 (inactive) in [3]; -0.063 (inactive) in experiment [4]; -0.382 (inactive) in experiment [5]; 0.0583 (inactive) in experiment [6]; -0.495 in [7]. Further, the figures for the z-score in experiment [8], in experiment [9] and in [10] were -2.14 (inactive), -1.3 (inactive) and -0.379, respectively. This compound also came in with a composite z-score in [2] of -0.35.

In the case of `O=C1OCCC/C=C\[C@H]2OC34C=CCN(Cc5ccccc5)C(=O)[C@H]3N(CCCCCCO)C(=O)[C@@H]4C12` (stereo not given in full), the z-score was 1.19 (inactive) in [1]; 2.96 (inactive) in experiment [3]; 0.141 (inactive) in experiment [4]; 0.59 (inactive) in experiment [5]; 0.524 (inactive) in [6]; 0.0169 in experiment [7]. The z-score in experiment [8] is 1.12 (inactive); in [9] it was 0.279 (inactive); in experiment [10], 1.88. Moreover, in experiment [2], the composite z-score is -0.0576.

Consider `COCCCNC(=O)[C@@]1(Cc2ccccc2)N=C(c2ccc(OCCCO)cc2)O[C@H]1c1ccccc1`, for which the z-score in experiment [1] is -0.146 (inactive); in experiment [3], 19.7 (active); in [4] it was 3.35 (inactive); in experiment [5], -0.321 (inactive); in experiment [6], 0.32 (inactive); in [7] it was -0.628. Also, the z-score in experiment [8] is -0.981 (inactive); in experiment [9], 1.11 (inactive); in experiment [10], 1.86. In addition, the composite z-score in [2] was found to be 0.39.

On to `O=C1c2ccccc2[C@@]2(Cc3ccccc3N(CC(F)(F)F)C2=O)[C@H](c2ccc(CO)cc2)N1Cc1ccccc1Cl`, for which the z-score is 0.606 (inactive) in experiment [1]; 0.902 (inactive) in [3]; 0.638 (inactive) in experiment [4]; 0.955 (inactive) in experiment [5]; 0.5 (inactive) in experiment [6]; 0.258 in [7]. Further, the figures for the z-score in experiment [8], in [9] and in experiment [10] were 0.0997 (inactive), -0.991 (inactive) and -0.826, respectively. The compound further came in with a composite z-score in experiment [2] of -0.677.

As to `COCCOC(=O)N1C(=O)[C@@]2(c3cc(C#Cc4ccc(OC)cc4)ccc31)[C@H](c1ccccc1OCCO)N1[C@H](c3ccccc3)[C@H](c3ccccc3)OC(=O)[C@H]1[C@@H]2C(=O)N1CCN(c2ncccn2)CC1`, the z-score in [1] was 0.148 (inactive); in [3], 3.79 (inactive); in experiment [4] it was 3.04 (inactive); in experiment [5], 1.3 (inactive); in [6] it was 1.76 (inactive); in experiment [7] it was -0.133. Moreover, the z-score in experiment [8] is 0.978 (inactive); in [9], -0.00787 (inactive); in [10], 0.882. In [2], this compound gave a composite z-score of 0.118.

With `CC(C)N1C(=O)c2ccccc2[C@](C)(C(=O)NCc2ccccc2)[C@@H]1c1ccc(CO)cc1`, the z-score in experiment [1] was -0.884 (inactive); in experiment [3] it was 1.53 (inactive); in experiment [4], 0.349 (inactive); in experiment [5] it was 0.24 (inactive); in experiment [6], 0.645 (inactive); in experiment [7] it was 0.0331. Also, the z-score in [8] was -0.291 (inactive); in [9], -0.0216 (inactive); in experiment [10], -0.54. This compound also yielded a composite z-score in [2] of -0.101.

`COc1ccc(C#Cc2ccc3c(c2)[C@]2(C(=O)N3)[C@H](c3ccccc3OCCO)N3[C@H](c4ccccc4)[C@H](c4ccccc4)OC(=O)[C@H]3[C@@H]2C(=O)O)cc1`: the z-score was -0.181 (inactive) in experiment [1]; 0.123 (inactive) in experiment [3]; 0.267 (inactive) in [4]; -5.14 (inactive) in experiment [5]; -0.867 (inactive) in experiment [6]; 0.25 in experiment [7]. For the same compound, the z-score in experiment [8] is 0.441 (inactive); in experiment [9], -1.36 (inactive); in [10] it was -0.669. The compound further gave a composite z-score in experiment [2] of 1.27.
